Source: PubChem
Compounds with a hit are over-represented: about 7.4% of the library has one in this group of screens.
SMN2 splice up: enhancers of SMN2 splice variant expression | HEK293 SMN2-luciferase splicing reporter, luminescence, 30-36 h | Potency, µM (highest dose often 46.1 µM), without a hit: at the highest dose activity change, positive = activation, actives largely listed as activators | 210,000 tested, 2.8% active; also: % of control where 0% means no effect; nearly all actives have a fitted effect of over 55% in size
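HEK293 cells carry an SMN2 minigene-luciferase reporter in which exon 7 inclusion puts luciferase in frame. Cells were seeded at 2000 cells/well, attached for 10-12 hours, then exposed to compounds for 30-36 hours at 37C before ONE-Glo luminescence.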
ELG1 genotoxic: inducers of genotoxicity in HEK293T ELG1-luciferase cells; HEK293T ELG1-luciferase reporter, luminescence, 16 h; Potency, µM (doses to about 46 µM), for inactives: top-dose activity change, positive = activation, hits mostly activators; 330,000 tested, 1.3% active; AID 504466; also: % of control where 0% means no effect; nearly all actives have a fitted effect of over 60% in size
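16 hr compound incubation (37 °C, 5% CO2) of HEK293T cells carrying luciferase-tagged ELG1; luciferase then measured by ONE-Glo luminescence after 30 min at RT.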
NPC1 prom act: activates the NPC1 promoter; Huh7 NPC1 promoter luciferase reporter, 24 h; Potency, µM (series often up to 9.22 µM), for inactives: at the top dose activation, most hits filed as activators; 320,000 tested, 2.4% active; also: % of control where 0% means no effect; nearly all actives have a fitted effect of over 60% in size
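Compounds in DMSO were transferred onto Huh7 NPC1-luciferase reporter cells pre-incubated 2 h; after 24 h at 37 °C, Amplite reagent was dispensed and luminescence recorded 10 min later.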
Rab9 promoter act: Rab9 promoter activation. Huh7 Rab9 promoter-luciferase reporter, luminescence, 24 h. Potency, µM (titrated, usually from 9.22 µM), without a hit: top-dose activation, negative = inhibition, usual class: activators. 320,000 tested, 2.8% active. AID 485297; also: % of control where 0% means no effect; nearly all actives have a fitted effect of over 60% in size
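Steps: seed 1500 Huh7 Rab9-luc cells per well, rest 2 h at 37 °C; add compound in DMSO; incubate 24 h; add luciferase reagent, 10 min ambient; read luminescence.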
FLuc modulator: inhibits or activates purified firefly luciferase, miR-21 counter-screen | 360,000 tested, 6.9% active | purified FLuc, Km substrates, luminescence inhibition | P08659 | Potency, µM (series often up to 57.5 µM), without a hit: at the highest dose activity change, negative = inhibition, usual class: inhibitors | AID 588342;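 also: plate controls were vehicle for no effect and reference inhibitor for full effect; nearly all actives have a fitted effect of over 55% in size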
Target sequence (P08659 whole entry, looked up): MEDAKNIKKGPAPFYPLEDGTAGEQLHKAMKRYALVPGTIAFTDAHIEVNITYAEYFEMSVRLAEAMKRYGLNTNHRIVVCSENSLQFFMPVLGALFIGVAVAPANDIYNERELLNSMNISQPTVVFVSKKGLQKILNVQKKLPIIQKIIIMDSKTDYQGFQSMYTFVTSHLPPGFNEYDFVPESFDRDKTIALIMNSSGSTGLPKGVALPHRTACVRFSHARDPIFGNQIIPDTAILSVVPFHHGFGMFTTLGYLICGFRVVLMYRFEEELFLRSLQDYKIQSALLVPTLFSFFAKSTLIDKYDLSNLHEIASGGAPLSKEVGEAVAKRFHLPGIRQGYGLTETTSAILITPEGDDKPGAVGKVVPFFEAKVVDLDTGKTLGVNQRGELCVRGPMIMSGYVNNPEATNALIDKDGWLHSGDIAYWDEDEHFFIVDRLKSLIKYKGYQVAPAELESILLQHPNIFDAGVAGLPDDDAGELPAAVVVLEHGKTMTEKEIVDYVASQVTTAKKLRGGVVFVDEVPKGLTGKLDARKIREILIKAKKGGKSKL
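Purified P. pyralis luciferase, 10 nM final, with Km-level 10 uM D-luciferin and 10 uM ATP in 50 mM Tris acetate pH 7.5, 10 mM Mg acetate, 0.01% Tween-20, 0.05% BSA; 6-point qHTS titration about 60 µM downward; luminescence read.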
* marks the source's active call; other numbers are inactive results; ? = inconclusive; · = no result shown; [ ] = another dose, or the depositor's remark. Calls follow the shape of the dose curve; as a rule, active = well fitted curve in the direction sought with a large enough effect; inconclusive = small, poorly fitted or top-dose-only effect, or another doubt; inactive = no such curve, though single readings can be large; an effect the other way counts as inactive or inconclusive. Potency is read from the fitted curve at half-maximal effect.

SMILES	SMN2 splice up	ELG1 genotoxic	NPC1 prom act	Rab9 promoter act	FLuc modulator
CCn1cnc2cc(NCc3nc4ccccc4n3C)ccc21	7.1µM*	1.6µM*	0.79µM*	0.5µM*	3µM*
C/C(=N\NC(=S)Nc1cc(S(=O)(=O)N2CCOCC2)ccc1Cl)c1ccccc1F	-82%	8%	-5%	-15%	27µM*
NNC(=O)CN1CCCc2ccccc21	23%	?	-2%	3%	12µM*
Cc1nn(-c2ccccc2)c(C)c1C(=O)OCC(=O)Nc1ccccc1F	·	?	4µM*	2.2µM*	4.8µM*
COc1cccc(OCc2cc(C(=O)NCCc3cccc(C)n3)no2)c1	·	0%	-3%	-2%	3%
O=C(NCc1cccs1)c1noc2c1CCCCC2	29%	18µM*	?	?	?
CC1CN(C(=O)COC(=O)[C@@H](NC(=O)c2ccccc2Cl)C(C)C)CC(C)O1 (some centres not stated)	·	1%	·	·	·
CCCc1ccc(OCc2ccc(C(=O)NN)o2)c(OC)c1	·	12%	2.2µM*	?	-16%
Cc1cc(-n2ccnc(NCCc3ccc(S(N)(=O)=O)cc3)c2=O)ccc1Br	·	·	·	·	-2%
O=C(CN1C(=O)COc2ccc(S(=O)(=O)N3CCCCC3)cc21)NCCc1ccc(Cl)cc1	·	·	·	·	-12%
O=C(N/N=C/c1ccc(O)cc1)c1csc2c1CCCC2	30%	9%	22%	23%	13µM*
COc1cc(SC)ccc1C(=O)Nc1ccc(Cl)cn1	·	?	0.89µM*	0.89µM*	0.076µM*
CCOc1cc(N2CCOCC2)c(OCC)cc1NC(=O)CN1C(=O)N(C)C2(CCCCC2)C1=O	·	4%	-3%	-4%	·
CC(=O)NS(=O)(=O)c1ccc(NC(=O)c2oc3c(Cl)cccc3c2C)cc1	·	-1%	-1%	2%	13µM*
Cc1cc(C)n(CCNC(=O)c2cc(COc3ccc(F)cc3Cl)on2)n1	·	-11%	3%	-3%	?
CCn1cc(Br)c(C(=O)Nc2cccc(SC)c2)n1	35µM*	?	25%	?	24µM*
O=C(Nc1ccccc1Cl)c1ccc(-c2ccccn2)s1	·	?	2µM*	1.4µM*	3.4µM*
CC(=O)Oc1ccc(Oc2ccc(-c3noc(C)n3)cc2)cc1	?	23µM*	11%	?	?
COC(=O)CC(NC(=O)c1ccc(C)cc1)c1ccc2c(c1)OCO2 (configuration not stated)	-24%	0%	-3%	-4%	0%
Cc1ccc(-c2cnn(-c3ccccc3)c2N)cc1	·	?	0.45µM*	1.1µM*	1.3µM*
CCOC(=O)c1cc2c(s1)-c1c(C)cccc1OC2	0%	?	?	?	13µM*
COc1cc(/C=N/NC(=O)c2ccc3c(c2)OCO3)ccc1O	·	?	17%	18%	17µM*
COC(=O)c1ccc(/C=C2/SC(=S)N(CCCC(=O)Nc3ccccn3)C2=O)cc1	-9%	1%	-11%	-10%	?
O=C(N/N=C/c1ccccc1OCc1ccccc1Cl)c1cccnc1	-21%	5%	0%	-5%	24µM*
Brc1ccc(-c2csc(/N=C/N3CCOCC3)n2)cc1	9%	18µM*	?	?	15µM*
SMILES	SMN2 splice up	ELG1 genotoxic	NPC1 prom act	Rab9 promoter act	FLuc modulator
Cc1ccccc1CNC(=O)C1CCCCN1S(=O)(=O)c1ccc(F)cc1 (configuration not stated)	·	·	·	·	3%
COc1cccc(C(=O)/C=C/Nc2ccc(S(=O)(=O)Nc3onc(C)c3C)cc2)c1	14%	13%	0%	12%	15µM*
Cc1ccccc1OCCC(=O)Nc1cc(S(=O)(=O)N2CCOCC2)ccc1OC(C)C	·	-4%	-4%	1%	-2%
O=C(CSC1=NS(=O)(=O)c2ccccc2N1)Nc1ccccc1F	·	4%	0%	3%	?
CCOc1ccc(-c2ccc(/C=C3/C(=N)N4C=CSC4=NC3=O)o2)c([N+](=O)[O-])c1	-9%	?	0%	-6%	2%
COc1ccc(Oc2ncc3ncc(=O)n(C[C@H]4CCCO4)c3n2)cc1	-12%	·	·	·	·
CCCCc1nc2c(c3c1C[C@H](C)OC3)CN(C(=O)NCCc1c[nH]c3ccccc13)CC2	-24%[9.22 µM]	·	·	·	·
Cc1ccc(NC(=O)Cc2coc3c(C)c(C)ccc23)c(C)c1	3%	·	·	·	-1%
NC(=O)[C@H]1CC2(CC(c3cccc(NC(=O)COc4ccc(Cl)cc4)c3)=NO2)CN1C(=O)[C@H]1CCC(=O)N1 (some centres not stated)	·	2%	-1%	-8%	12µM*
Cc1ccc(/C=N/OC(=O)c2nn(C)cc2Cl)cc1	-6%	8%	-2%	11%	1.3µM*
COc1ccc(/C=C2/SC(=O)NC2=O)cc1	·	?	?	3.2µM*	4.3µM*
Cc1ccn2cc(-c3ccc(C)c(NS(=O)(=O)c4ccc(Cl)cc4)c3)nc2c1	-31%	·	·	·	11µM*
COc1ccc(OCc2nnc(SCC(=O)Nc3ccc(C)cc3)o2)cc1	·	-2%	10%	-8%	-1%
O=C(NCc1nc2ccccc2[nH]1)C1=C[C@@H](c2ccccc2)C[C@@H](OCCCCO)O1	·	-4%	-3%	-4%	6%
COc1ccc(Cl)cc1NC(=O)CSc1nnc2[nH]c(=O)cc(-c3ccccc3)n12	·	·	·	·	1.2µM*
COc1ccc(NC(=O)c2cnc3sccn3c2=O)cc1	14µM*	4.1µM*	?	2.5µM*	?
Cc1cc(C(=O)Nc2cccc(-c3ccc(N4CCOCC4)nn3)c2)ccc1[N+](=O)[O-]	·	0%	?	?	2.7µM*
CC(C)S(=O)(=O)C1=NSC2=NC(=O)/C(=C\c3ccc(-c4cccc(C(=O)O)c4)o3)C(=N)N21	1%	-9%	-3%	-3%	13µM*
COc1ccccc1C(=O)n1nc(-c2ccccc2)nc1NCc1ccco1	13µM*	13%	17%	2%	2%
C/C=C\C=C/C(=O)Nc1cccc(C2=NOC3(C2)C[C@H](C(N)=O)N(C(=O)c2ccc(OC)cc2)C3)c1 (some centres not stated)	·	5%	2%	-2%	15µM*
Cc1ccc(NC(=O)Nc2ccc3c(c2)nc(C)n3C)cc1C	·	?	1.3µM*	0.63µM*	2.7µM*
CCOc1ccc(-c2nc(-c3cccnc3)no2)cc1OCC	-16%	9%	7%	1%	?
Cc1noc(C)c1NC(=O)Nc1cccc2c1O[C@H](CN(C)C(=O)Nc1ccc(C(F)(F)F)cc1)[C@@H](C)CN([C@H](C)CO)C2=O	·	-2%	·	·	·
O=C(CC(=O)c1ccncc1)c1ccccc1	9%[9.22 µM]	·	·	·	·
O=C(CCS(=O)(=O)c1ccccc1)N1CCN(c2ccccc2)CC1	·	?	2.8µM*	1.6µM*	12µM*
Cc1cc(C)cc(NC(=O)CSc2nccn2C2CCCC2)c1	·	·	·	·	-5%
N#Cc1cc(-c2ccccc2)[nH]c1-c1nccc2ccccc12	·	-13%	-4%	-5%	?
O=C(O)c1cccc(CSc2n[nH]c(-c3ccc(Cl)cc3Cl)n2)c1	3%	7%	-2%	-1%	27µM*
